Laboratory results reported in PubChem BioAssay (NCI).
About 83,000 compounds went through this panel and 20% of them were active in at least one assay; those are over-represented in the sample as a whole.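 Each cell line was grown in a 96-well plate and treated with one concentration of compound for 48 hours. Values below 10 were considered active.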 Activity calls are given as the source filed them.

Tested on: MDA-MB-435 melanoma
Experiment: NCI-60 one-dose screen, 48 h (100 = growth as untreated, 0 = no growth, -100 = all killed)
Conditions: 10 µM unless noted

Row | SMILES | growth
1 | O=c1c2cc(F)ccc2sc2c(NCCCNCCO)nc3ccc(F)cc3c12 | -28.4% (active)
2 | COc1ccc2sc3c(NCCCNCCO)nc4ccccc4c3c(=O)c2c1 | 10.6% (inactive)
3 | COc1ccc(C(=O)/C=C/c2sc(Cl)nc2Cl)cc1 | 15.7% (inactive)
4 | O=C(O)c1cn(C2CC2)c2cc(N3CCN(C(=O)Nc4nc(-c5ccc(Cl)cc5)cs4)CC3)c(F)cc2c1=O | 9.36% (active)
5 | Cn1cc(-c2cc3ncnc(Nc4ccc(CC(=O)Nc5cc(C(C)(C)C)nn5C)cc4)c3s2)cn1 | 58.4% (inactive)
6 | O=C(Nc1ccc(Cl)cc1F)c1ccccc1O | 41.3% (inactive)
7 | Cc1cc(Cl)ccc1NS(=O)(=O)c1ccc(-c2cnc(C3CC3)o2)cc1 | -36.4% (active)
8 | COc1c(B(O)O)cc(F)cc1-c1nc2ccc3[nH]ncc3c2c2c1CCCC2 | 16.4% (inactive)
9 | CCCCCCN(CCCCCC)c1ccc(/C=C2/SC(=O)NC2=O)c(C)c1 | 82.1% (inactive)
10 | Cc1[nH]c(C(=O)Nc2ccc(C(=O)NCCN)cc2OC(C)C)c(Cl)c1Cl | -17.6% (active)
11 | COc1cc(/C=C/c2ccccc2)cc(OC)c1 | 103% (inactive)
12 | COC(=O)c1ccc2[nH]c(O)c(C(=Nc3ccc(N(C)C(=O)CN4CCN(C)CC4)cc3)c3ccccc3)c2c1 | 27.2% (inactive)
13 | COc1cc(Nc2nc(NCCN)nc3cc[nH]c(=O)c23)cc(OC)c1 | 69.6% (inactive)
14 | O=c1c2cc(F)ccc2sc2c(NCCN3CCOCC3)nc3ccccc3c12 | 61.2% (inactive)
15 | O=C1c2cccc3cccc(c23)C(=O)N1Nc1nc(N2CCOCC2)nc(N2CCN(c3ccccc3)CC2)n1 | -12.6% (active)
16 | c1ccc(OCc2nnc(-c3ccc(Oc4ccccc4)cc3)o2)cc1 | 101% (inactive)
17 | C=C1C(=O)O[C@H]2[C@H]1CC/C(COC(=O)CCC(=O)NCCOCCOCC(=O)Nc1ccc(OC)c(C(N)=O)c1O)=C\CC[C@@]1(C)O[C@@H]21 | 97.8% (inactive)
18 | Nc1ccc(Sc2ccc([N+](=O)[O-])c3nonc23)cc1 | 99.2% (inactive)
19 | Cc1ccc(C(=O)NN2C(=O)CSC2c2cccc([N+](=O)[O-])c2)cn1 (stereo unspecified) | 97% (inactive)

Row | SMILES | growth
20 | CCOC(=O)c1[nH]c(C)c(C(=O)OCc2ccccc2C#N)c1C | 9.9% (active)
21 | COc1ccc(-c2nnc(COc3ccc(Cl)cc3Cl)o2)cc1OC | 48.4% (inactive)
22 | c1ccc2cc(C[n+]3ccn(CCCCCCCCCCCCn4cc[n+](Cc5ccc6ccccc6c5)c4)c3)ccc2c1 | -97.1% (active)
23 | COc1ccc(-c2nc3sc(-c4ccccc4)cn3n2)cc1 | -8.6% (active)
24 | COc1ccc(C2CC(c3ccc(Nc4nc(Nc5ccc(F)cc5)nc(Nc5ccc(Cl)cc5)n4)cc3)=NN2C(C)=O)cc1 (stereo unspecified) | 97.1% (inactive)
25 | O=C1CN(CCN2CC(=O)N(Cc3ccccc3)C(=O)C2)CC(=O)N1Cc1ccccc1 | 106% (inactive)
26 | COc1ccc(-c2cc3c4c(nc5ccccc5c4c2)CC(c2cc(OC)c(OC)c(OC)c2)O3)cc1 (stereo unspecified) | 56.4% (inactive)
27 | COc1ccc(C(=O)N=Nc2c(O)n(C)c3ccccc23)cc1 | 103% (inactive)
28 | NC1CCN(c2nc(Nc3cccc(C(F)(F)F)c3)c3c(=O)[nH]ccc3n2)CC1 | -74.2% (active)
29 | CC(C)(C)NC(=O)C(OC(=O)c1cccc(Cl)c1)c1ccc(Cl)cc1 (stereo unspecified) | 107% (inactive)
30 | NC(=O)C1(Nc2ccc(Br)cc2)CCCC1 | 105% (inactive)
31 | Cn1cc(-c2cc3ncnc(Nc4ccc(CC(=O)Nc5cc(C(C)(C)C)on5)cc4)c3s2)cn1 | 40.7% (inactive)
32 | O=C(Nc1ccc(Br)cc1F)c1cc(Br)ccc1O | 3.11% (active)
33 | COc1ccn2c(C(C)=O)cc(C(=O)c3ccc4c(c3)Sc3ccccc3N4)c2c1 | -32.9% (active)
34 | COc1nc2ccccc2cc1-c1nc2c(cnn2-c2ccccc2)c(=O)[nH]1 | -20.9% (active)
35 | Cc1ccc(-c2nc(N3CCN(C(=O)Nc4ccc(Cl)c(C(F)(F)F)c4)CC3)c3ccccc3n2)cc1 | 79.7% (inactive)
36 | CCc1nnc(NC(=O)c2nnn(-c3ccccc3)c2-c2ccco2)s1 | 97.1% (inactive)
37 | O=C(Nc1ccc(I)cc1F)c1cc(I)ccc1O | 2.77% (active)
38 | CCCCCCNC(=O)Oc1ccc(/C(=C(\C)c2ccc(OC)cc2)c2ccc(OCCN3CCCCC3)cc2)cc1 | 66.7% (inactive)

Tested on: SW-620 colon
Experiment: as above
Conditions: 10 µM unless noted

Row | SMILES | growth
39 | O=c1c2cc(F)ccc2sc2c(NCCCNCCO)nc3ccc(F)cc3c12 | -39.7% (active)
40 | COc1ccc2sc3c(NCCCNCCO)nc4ccccc4c3c(=O)c2c1 | -83.2% (active)
41 | COc1ccc(C(=O)/C=C/c2sc(Cl)nc2Cl)cc1 | 18.6% (inactive)
42 | O=C(O)c1cn(C2CC2)c2cc(N3CCN(C(=O)Nc4nc(-c5ccc(Cl)cc5)cs4)CC3)c(F)cc2c1=O | 20.2% (inactive)
43 | Cn1cc(-c2cc3ncnc(Nc4ccc(CC(=O)Nc5cc(C(C)(C)C)nn5C)cc4)c3s2)cn1 | 63% (inactive)
44 | O=C(Nc1ccc(Cl)cc1F)c1ccccc1O | 60.4% (inactive)
45 | Cc1cc(Cl)ccc1NS(=O)(=O)c1ccc(-c2cnc(C3CC3)o2)cc1 | 21.9% (inactive)
46 | COc1c(B(O)O)cc(F)cc1-c1nc2ccc3[nH]ncc3c2c2c1CCCC2 | 5.71% (active)
47 | CCCCCCN(CCCCCC)c1ccc(/C=C2/SC(=O)NC2=O)c(C)c1 | 88.6% (inactive)
48 | Cc1[nH]c(C(=O)Nc2ccc(C(=O)NCCN)cc2OC(C)C)c(Cl)c1Cl | -89% (active)
49 | COc1cc(/C=C/c2ccccc2)cc(OC)c1 | 100% (inactive)
50 | COC(=O)c1ccc2[nH]c(O)c(C(=Nc3ccc(N(C)C(=O)CN4CCN(C)CC4)cc3)c3ccccc3)c2c1 | 6.45% (active)
51 | COc1cc(Nc2nc(NCCN)nc3cc[nH]c(=O)c23)cc(OC)c1 | 64.2% (inactive)
52 | O=c1c2cc(F)ccc2sc2c(NCCN3CCOCC3)nc3ccccc3c12 | 42.4% (inactive)
53 | O=C1c2cccc3cccc(c23)C(=O)N1Nc1nc(N2CCOCC2)nc(N2CCN(c3ccccc3)CC2)n1 | 32.6% (inactive)
54 | c1ccc(OCc2nnc(-c3ccc(Oc4ccccc4)cc3)o2)cc1 | 103% (inactive)
55 | C=C1C(=O)O[C@H]2[C@H]1CC/C(COC(=O)CCC(=O)NCCOCCOCC(=O)Nc1ccc(OC)c(C(N)=O)c1O)=C\CC[C@@]1(C)O[C@@H]21 | 64.2% (inactive)
56 | Nc1ccc(Sc2ccc([N+](=O)[O-])c3nonc23)cc1 | 46% (inactive)
57 | Cc1ccc(C(=O)NN2C(=O)CSC2c2cccc([N+](=O)[O-])c2)cn1 (stereo unspecified) | 98.3% (inactive)

Row | SMILES | growth
58 | CCOC(=O)c1[nH]c(C)c(C(=O)OCc2ccccc2C#N)c1C | 41.4% (inactive)
59 | COc1ccc(-c2nnc(COc3ccc(Cl)cc3Cl)o2)cc1OC | 40.6% (inactive)
60 | c1ccc2cc(C[n+]3ccn(CCCCCCCCCCCCn4cc[n+](Cc5ccc6ccccc6c5)c4)c3)ccc2c1 | -55.7% (active)
61 | COc1ccc(-c2nc3sc(-c4ccccc4)cn3n2)cc1 | 35.1% (inactive)
62 | COc1ccc(C2CC(c3ccc(Nc4nc(Nc5ccc(F)cc5)nc(Nc5ccc(Cl)cc5)n4)cc3)=NN2C(C)=O)cc1 (stereo unspecified) | 109% (inactive)
63 | O=C1CN(CCN2CC(=O)N(Cc3ccccc3)C(=O)C2)CC(=O)N1Cc1ccccc1 | 96.8% (inactive)
64 | COc1ccc(-c2cc3c4c(nc5ccccc5c4c2)CC(c2cc(OC)c(OC)c(OC)c2)O3)cc1 (stereo unspecified) | 37.9% (inactive)
65 | COc1ccc(C(=O)N=Nc2c(O)n(C)c3ccccc23)cc1 | 97.3% (inactive)
66 | NC1CCN(c2nc(Nc3cccc(C(F)(F)F)c3)c3c(=O)[nH]ccc3n2)CC1 | -76.8% (active)
67 | CC(C)(C)NC(=O)C(OC(=O)c1cccc(Cl)c1)c1ccc(Cl)cc1 (stereo unspecified) | 103% (inactive)
68 | NC(=O)C1(Nc2ccc(Br)cc2)CCCC1 | 106% (inactive)
69 | Cn1cc(-c2cc3ncnc(Nc4ccc(CC(=O)Nc5cc(C(C)(C)C)on5)cc4)c3s2)cn1 | 38.8% (inactive)
70 | O=C(Nc1ccc(Br)cc1F)c1cc(Br)ccc1O | 8.55% (active)
71 | COc1ccn2c(C(C)=O)cc(C(=O)c3ccc4c(c3)Sc3ccccc3N4)c2c1 | 23.4% (inactive)
72 | COc1nc2ccccc2cc1-c1nc2c(cnn2-c2ccccc2)c(=O)[nH]1 | 20.8% (inactive)
73 | Cc1ccc(-c2nc(N3CCN(C(=O)Nc4ccc(Cl)c(C(F)(F)F)c4)CC3)c3ccccc3n2)cc1 | 84.8% (inactive)
74 | CCc1nnc(NC(=O)c2nnn(-c3ccccc3)c2-c2ccco2)s1 | 98.5% (inactive)
75 | O=C(Nc1ccc(I)cc1F)c1cc(I)ccc1O | 10.8% (inactive)
76 | CCCCCCNC(=O)Oc1ccc(/C(=C(\C)c2ccc(OC)cc2)c2ccc(OCCN3CCCCC3)cc2)cc1 | 55.3% (inactive)
